DAX1 inh-1: NR0B1 (DAX1) inhibition; HEK293 Gal4-DAX1 luciferase reporter, luminescence; P51843; 340,000 compounds, 0.99% hits; inhibition, % at 6.75 µM;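 active = inhibition above the mean over all tested compounds plus 3 SD, cut at about 4.2% in these data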;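 also: 0% = DAX1-transfected cells with DMSO and 100% = empty-vector control cells with DMSO; inhibition shows as a rise in luminescence from relieved DAX1 repression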
Target sequence (P51843 207-470 limits assumed): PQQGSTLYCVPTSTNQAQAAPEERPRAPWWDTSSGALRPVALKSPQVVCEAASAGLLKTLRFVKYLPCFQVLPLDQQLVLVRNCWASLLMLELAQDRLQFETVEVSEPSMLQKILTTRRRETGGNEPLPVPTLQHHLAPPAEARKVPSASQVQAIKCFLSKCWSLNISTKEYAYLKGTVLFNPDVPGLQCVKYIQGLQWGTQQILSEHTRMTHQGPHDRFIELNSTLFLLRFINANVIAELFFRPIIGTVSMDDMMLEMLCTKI
hgDAF-12 ag: hgDAF-12 agonism, primary luciferase screen | AID 687014 | HEK293 GAL4-hgDAF12 UAS-luciferase reporter, agonist luminescence; normalized to butyrate control | activation, % at 6.8 µM | 370,000 compounds, 1.8% hits;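 active = activation above a cutoff set at the mean of all screened compounds plus 3 SD, cut at about 10% in these data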;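 also: 0% = DMSO wells and 100% = sodium butyrate wells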
DAX1 inh-2: DAX1 (NR0B1) inhibition, primary screen; 370,000 compounds, 1.1% hits; HEK293T StAR-luciferase reporter, SF-1/DAX-1 repression relief; inhibition, % at 6.8 µM;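 active = inhibition above the mean over all tested compounds plus 3 SD, cut at about 3.6% in these data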;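 also: 0% = DAX-1 cells with DMSO and 100% = cells lacking DAX-1 with DMSO; higher inhibition means more luminescence from relief of DAX-1 repression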
hcDAF-12 act: activates DAF-12 receptor from parasite H. contortus; HEK293 hcDAF-12 lit1-tk-luc reporter, luminescence; 0% DMSO, 100% Δ7-dafachronic acid; activation, % at 6.8 µM; 370,000 compounds, 1.4% hits;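 active = activation above the mean of all tested compounds plus 3 SD, cut at about 5.5% in these data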;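 also: 100% = response to 3 µM Δ7-dafachronic acid high control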
ssDAF-12 act: activators of S. stercoralis DAF-12 nuclear receptor. HEK293 ssDAF-12/GRIP1 lit1-tk-luc reporter, luminescence; % of 3 µM dafachronic acid response. activation, % at 6.8 µM. 370,000 compounds, 1% hits;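 active = activation above the mean over all tested compounds plus 3 SD, cut at about 0.9% in these data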;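 also: 0% = DMSO-only wells and 100% = 3 µM delta7-dafachronic acid wells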
LXR ag: activates human LXR-beta, counter-screen for hcDAF-12 agonists; 3,400 tested, under 10 active; activation, % at 6.8 µM; AID 743027; HEK293 Gal4-LXR tk-luc reporter, luminescence, 24 h; normalized: DMSO 0%, positive control 100%; shares compounds with hcDAF-12 act;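 active = mean percent activation of the reporter above a cutoff set as the average over tested compounds plus their standard deviation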
hcDAF12 conf: hcDAF-12 agonism, confirmation assay | AID 743032 | shares compounds with hcDAF-12 act | activation, % at 6.8 µM | 3,400 compounds, 61% hits | HEK293 hcDAF-12 lit1-tk-luc reporter, luminescence; % of Δ7-dafachronic acid response;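 active = mean activation across triplicate tests above the threshold derived from the earlier primary screen, cut at about 5.5% in these data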;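 also: 0% = DMSO only wells and 100% = 3 µM Δ7-dafachronic acid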
* marks the source's active call; other numbers are inactive results; nt = not tested or not shown. Sampled rows, rich in hits. Any-hit rate of the full collection: about 4.1%.

SMILES	DAX1 inh-1	hgDAF-12 ag	DAX1 inh-2	hcDAF-12 act	ssDAF-12 act	LXR ag	hcDAF12 conf
COC(=O)c1cc(-c2ccc(F)cc2OCc2ccccc2)c(=O)n2c1CCC2	nt	-1	1	1	-1	nt	nt
COc1ccc(-c2csc(Nc3ccc(Oc4ccccc4)cc3)n2)cc1	nt	-2	-3	-2	-2	nt	nt
O=C(NC1CCCCCCC1)c1cc([N+](=O)[O-])ccc1Cl	0	2	-1	0	-1	nt	nt
Cc1ccc(-c2nc3cc(N)ccc3o2)cc1	-1	13*	3.6*	9.8*	1	2	9.2*
Cn1c(=O)oc2cc(S(=O)(=O)N3CCN(C(=O)C4CCCO4)CC3)ccc21 (stereo not drawn)	nt	-2	-1	0	-1	nt	nt
O=C(NCc1ccc(Cl)cc1)O[C@H]1CC[C@@]23CCCN2C(=O)CCC[C@H]3C1	nt	1	nt	-1	-2	nt	nt
CC(C)CSc1nnc(N)s1	3	0	1	-1	-1	nt	nt
Cc1ccc(/C=N/Nc2cccc3cccnc23)c(O)c1	0	7	2	7.5*	1	2	17*
CCOC(=O)c1[nH]c2ccccc2c1NC(=O)CC(C)(C)C	-1	5	0	6.8*	0	0	5
COC(=O)c1ccc(-c2nc3cc(N)ccc3o2)cc1	-3	-5	-1	-3	-2	nt	nt
Cc1ccc(-c2nc(NCCN(C)C)c3ccccc3n2)cc1	3	5	2	14*	0	0	8.7*
C[C@H]1C(=O)N2[C@@H](C[C@]3(c4c[nH]c5ccccc45)c4ccccc4N(S(=O)(=O)c4ccccc4)[C@H]23)C(=O)N1C	nt	1	nt	6.8*	-1	0	2
Cc1ccc(C(=O)N2CCN(Cc3ccc4c(c3)OCO4)CC2)o1	0	0	0	-1	-2	nt	nt
O=C(Nc1ccccn1)c1ccc2ccccc2c1O	4	10	2	8.4*	1.5*	1	8.7*
CCS(=O)(=O)Nc1ccc(-c2nc3cccnc3s2)cc1	1	11*	3	6.9*	1	2	7.7*
CC(=O)Nc1ccc(C=NNc2nnc(NN=Cc3ccc(NC(C)=O)cc3)c3ccccc23)cc1	-3	1	0	0	-1	nt	nt
C(=N\NC1=Nc2cccc3cccc1c23)/c1ccccn1	5.3*	10	3	8.6*	0	1	10*
O=S(=O)([N-]c1nc2ccccc2nc1-[n+]1ccc(-c2ccncc2)cc1)c1ccccc1	2	10	2	6.9*	0	0	3
Cc1ccc(C(=O)Cn2c(=N)n(N)c3ccccc32)cc1	4.6*	9	2	7.5*	1.6*	0	4
COc1cccc(NC(=O)c2cc3ccccc3oc2=O)c1	3	13*	3	7.2*	0	1	8.7*
CN(C)[C@@H]1CCN(c2cccc3c2S(=O)(=O)N2CC[C@@H](C2)O3)C1	nt	-1	-1	3	-1	nt	nt
COC(=O)[C@]12C[C@H](CC(=O)N3CCN(C(=O)c4ccco4)CC3)C(=O)N(Cc3cccc4ccccc34)C1=C[C@H](C(C)C)O[C@@H]2C1CC1	nt	-2	0	-3	-2	nt	nt
CC(C)CNC(=S)NC1CC2CCC(C1)N2Cc1ccccc1 (stereo not drawn)	-1	2	1	6.8*	-1	0	2
Fc1ccccc1N=C1NN=C(c2ccccc2)CS1	1	12*	4	12*	1.0*	2	8.5*
Cc1ccc(-c2nc(NCc3ccco3)c3ccccc3n2)cc1	1	8	-1	6.6*	0.9*	0	5.7*
SMILES	DAX1 inh-1	hgDAF-12 ag	DAX1 inh-2	hcDAF-12 act	ssDAF-12 act	LXR ag	hcDAF12 conf
COc1ccc(CN2CN3Cc4cc(F)ccc4C3CS2(=O)=O)cc1 (stereo not drawn)	nt	1	0	-2	-2	nt	nt
CCc1cccc(-n2c(C)cc(O)cc2=O)c1	nt	-3	0	-2	-1	nt	nt
OCCC1CN(Cc2ccccc2O)CCN1CCCc1ccccc1 (stereo not drawn)	-1	0	0	7.8*	-1	0	1
Clc1ccccc1-c1nc(-c2cccnc2)no1	3	9	3	8.1*	1.3*	1	8.1*
Cc1cc(-c2ccc(Cl)cc2)c(C#N)c(N)n1	0	-1	0	6.7*	0	0	4
C/C(=N\NC(=O)c1c[nH]c2ccccc12)c1ccc2c(c1)OCO2	-1	8	1	7.2*	0	0	0
C#CCNC(=O)C[C@@H]1C[C@]2(C(=O)OCC)CCC3=C2N(CCC3)C1=O	nt	4	1	-1	-1	nt	nt
COc1ccccc1C(=O)NNC(=O)c1ccccc1	6.0*	7	2	10*	1.0*	1	11*
Cc1ccc(CN2CCCCC(NC(=O)Nc3cccc([N+](=O)[O-])c3)C2=O)cc1 (stereo not drawn)	nt	-1	-1	-2	-1	nt	nt
C=CCN1C=CC(=CC=C(C#N)C#N)C=C1	4.5*	4	1	8.5*	0	0	3
O=C(O)c1ccc(/C=C/c2nc3ccccc3c(=O)[nH]2)cc1	2	0	0	0	-1	nt	nt
CCC(C(=O)Nc1ccccn1)c1ccccc1 (stereo not drawn)	3	-3	-1	0	-1	nt	nt
O=C(NCCc1ccccc1)C1CCC(=O)N(CCCN2CCCC2=O)C1 (stereo not drawn)	1	1	0	7.8*	1.9*	0	1
N#Cc1ccc(/C=C2\CC3(OC(=O)c4ccc(F)cc4)CCCN2C3)cc1 (stereo not drawn)	nt	2	0	-2	-1	nt	nt
Cc1ccc(N=C2NC(=O)/C(=C/C=C/c3ccco3)S2)cc1	1	2	0	7.9*	0	0	6
Cc1nnc2ccc(-c3ccc(NC(=O)c4ccco4)cc3)nn12	1	-1	0	-1	-2	nt	nt
Cc1nn(CCC(=O)NNC(=O)NCc2ccccc2)c(C)c1[N+](=O)[O-]	nt	1	-1	-2	-2	nt	nt
CCCS(=O)(=O)Nc1c(C(=O)OC)[nH]c2ccccc12	-1	1	0	10*	-1	0	4
CCN(CC(=O)NCc1cccs1)C(=O)c1ccc(S(=O)(=O)Nc2ccccc2)cc1	-1	1	0	-1	-1	nt	nt
CCCCCN1CCCCC(NC(=O)c2ccc(C)cc2)C1=O (stereo not drawn)	nt	2	0	3	-1	nt	nt
CCOC(=O)c1[nH]c2ccc(Br)cc2c1NC(=O)CNC	1	2	0	9.9*	0	0	5
O=C1NC(=O)C(CC(=O)N(Cc2cccs2)C2(C(=O)NC3CCCC3)CCCCC2)N1 (stereo not drawn)	-1	-1	0	8.7*	-1	0	0

Assay outcomes: PubChem, The Scripps Research Institute Molecular Screening Center
